The results in this text go back to PubChem BioAssay (EPA / NIEHS).

Some structures have more than one record in an assay (separate samples or runs), and their calls can disagree. Active and inactive are the calls of the source. Rule for the calls: active = hit-call score of the fitted dose curve at least 0.9, where 1 is the maximum; inactive = score below 0.9.

Usually AC50 stands for the concentration at which the activity in the assay is half-maximal.

Experiment [1] is described as follows: BSK_CASM3C_SRB: Viability Assessment in the BioMAP Diversity Plus: CASM3C Assay (AID 2283050).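 Note: total protein by SRB staining as cytotoxicity measure in parallel cultures.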 As to conditions: primary human coronary artery smooth muscle cells.
Read-out in experiment [2]: Thrombomodulin, THBD (gene 7056)
Briefly: BSK_CASM3C_Thrombomodulin: BioMAP Diversity Plus: CASM3C Assay for Thrombomodulin Biomarker Activity (AID 2283051).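 Note: thrombomodulin protein level measured by ELISA 24 h after dosing.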 The following applies: primary human coronary artery smooth muscle cells; actives raise or lower the signal.

Read-out in experiment [3]: Tissue Factor, F3 (gene 2152)
Briefly: BSK_CASM3C_TissueFactor: BioMAP Diversity Plus: CASM3C Assay for Tissue Factor Biomarker Activity (AID 2283052).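 Note: cell surface tissue factor protein level read by ELISA.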 As to conditions: primary human coronary artery smooth muscle cells; actives raise or lower the signal.

Read-out in experiment [4]: Interferon-gamma inducible Protein 10 (IP10), CXCL10 (gene 3627)
Briefly: BSK_hDFCGF_IP10: BioMAP Diversity Plus: hDFCGF Assay for Interferon-gamma inducible Protein 10 (IP10) Biomarker Activity (AID 2283053). As to conditions: primary human foreskin fibroblasts; actives raise or lower the signal. Put shortly:
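IP-10 levels, quantified by ELISA, are taken from human foreskin fibroblast cultures 24 h after chemical treatment, with DMSO serving as negative control and baseline for bidirectional analysis.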

Read-out in experiment [5]: Urokinase-type plasminogen activator receptor (uPAR), PLAUR (gene 5329)
Briefly: BSK_CASM3C_uPAR: BioMAP Diversity Plus: CASM3C Assay for Urokinase-type plasminogen activator receptor (uPAR) Biomarker Activity (AID 2283054).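 Note: cell-surface uPAR protein level quantified by ELISA.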 The following applies: primary human coronary artery smooth muscle cells; actives raise or lower the signal.

Read-out in experiment [6]: Vascular cell adhesion molecule 1 (VCAM1), VCAM1 (gene 7412)
Briefly: BSK_CASM3C_VCAM1: BioMAP Diversity Plus: CASM3C Assay for Vascular cell adhesion molecule 1 (VCAM1) Biomarker Activity (AID 2283055).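 Note: VCAM-1 protein level quantified by ELISA on the cells.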 The following applies: primary human coronary artery smooth muscle cells; actives raise or lower the signal.

Read-out in experiment [7]: Collagen III, COL3A1 (gene 1281)
Briefly: BSK_hDFCGF_CollagenIII: BioMAP Diversity Plus: hDFCGF Assay for Collagen III Biomarker Activity (AID 2283056). The following applies: primary human foreskin fibroblasts; actives raise or lower the signal. Put shortly: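 ELISA readout of Collagen III in human dermal (foreskin) fibroblasts, taken 24 h post-treatment. Gain or loss relative to DMSO vehicle fitted in both directions.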

Read-out in experiment [8]: Epidermal growth factor receptor (EGFR), EGFR (gene 1956)
Briefly: BSK_hDFCGF_EGFR: BioMAP Diversity Plus: hDFCGF Assay for Epidermal growth factor receptor (EGFR) Biomarker Activity (AID 2283057). The following applies: primary human foreskin fibroblasts; actives raise or lower the signal. In a few lines:
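Measured by ELISA: EGFR levels on primary human foreskin fibroblasts 24 h after chemical treatment, analysed relative to DMSO with bidirectional fitting.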

Read-out in experiment [9]: Interleukin-8 (IL8), CXCL8 (gene 3576)
Briefly: BSK_hDFCGF_IL8: BioMAP Diversity Plus: hDFCGF Assay for Interleukin-8 (IL8) Biomarker Activity (AID 2283058). The following applies: primary human foreskin fibroblasts; actives raise or lower the signal. Put shortly: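 IL-8 levels read by ELISA at 24 hours after dosing human skin fibroblast cultures. Parallel SRB staining assessed overt cytotoxicity, and gain or loss of signal was fitted against DMSO control.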

The nature of experiment [10]: BSK_hDFCGF_Proliferation: Cell Proliferation Assessment in the BioMAP Diversity Plus: hDFCGF Assay (AID 2283059).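 Note: curves fitted for both rise and fall of signal versus DMSO baseline.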 The following applies: primary human foreskin fibroblasts. Put shortly: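 Primary human foreskin fibroblasts, sub-confluent; […]; 10% TCA fix, 0.1% SRB stain, A560 total protein. Gain/loss fitted bidirectionally vs DMSO control.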
Read-out in experiment [11]: Macrophage colony-stimulating factor (MCSF), CSF1 (gene 1435)
Briefly: BSK_hDFCGF_MCSF: BioMAP Diversity Plus: hDFCGF Assay for Macrophage colony-stimulating factor (MCSF) Biomarker Activity (AID 2283060). The following applies: primary human foreskin fibroblasts; actives raise or lower the signal. Put shortly:
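M-CSF levels read by ELISA at 24 h post-dosing in human skin fibroblasts. Parallel cultures stained with SRB assessed cytotoxicity at the same time point; response fitted in both directions against the DMSO baseline.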

Experiment [12] is described as follows: BSK_hDFCGF_SRB: Viability Assessment in the BioMAP Diversity Plus: hDFCGF Assay (AID 2283061).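 Note: cells exposed to compound for 24 h before the read.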 The following applies: primary human foreskin fibroblasts. In a few lines:
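Viability was read as total protein: after 10% TCA fixation, wells were stained with 0.1% sulforhodamine B and read at 560 nm. Primary human foreskin fibroblasts were dosed for 24 h, with bidirectional fitting versus DMSO.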

Read-out in experiment [13]: TIMP metallopeptidase inhibitor 1 (TIMP1), TIMP1 (gene 7076)
Briefly: BSK_hDFCGF_TIMP1: BioMAP Diversity Plus: hDFCGF Assay for TIMP metallopeptidase inhibitor 1 (TIMP1) Biomarker Activity (AID 2283062). The following applies: primary human foreskin fibroblasts; actives raise or lower the signal. In a few lines: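 TIMP-1 measured by ELISA 24 h after chemical dosing of primary human skin fibroblasts, with gain or loss fitted relative to DMSO. Parallel SRB staining (560 nm) monitored overt cytotoxicity.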

Read-out in experiment [14]: Monokine induced gamma interferon (MIG), CXCL9 (gene 4283)
Briefly: BSK_hDFCGF_MIG: BioMAP Diversity Plus: hDFCGF Assay for Monokine induced gamma interferon (MIG) Biomarker Activity (AID 2283063). The following applies: primary human foreskin fibroblasts; actives raise or lower the signal. In a few lines: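 Human primary foreskin fibroblasts in the hDFCGF system, exposed to test chemical for 24 h; MIG measured by ELISA. Bidirectional curve fitting against DMSO negative control as activity baseline.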

Read-out in experiment [15]: Matrix Metallopeptidase 1 (MMP1), MMP1 (gene 4312)
Briefly: BSK_hDFCGF_MMP1: BioMAP Diversity Plus: hDFCGF Assay for Matrix Metallopeptidase 1 (MMP1) Biomarker Activity (AID 2283064). The following applies: primary human foreskin fibroblasts; actives raise or lower the signal. Put shortly: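 Primary human foreskin fibroblasts exposed to chemicals for 24 h; MMP1 measured by ELISA. Cytotoxicity tracked by SRB staining in parallel cultures; bidirectional fit relative to DMSO.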

Read-out in experiment [16]: Vascular cell adhesion molecule 1 (VCAM1), VCAM1 (gene 7412)
Briefly: BSK_hDFCGF_VCAM1: BioMAP Diversity Plus: hDFCGF Assay for Vascular cell adhesion molecule 1 (VCAM1) Biomarker Activity (AID 2283065).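 For AC50: VCAM-1 protein level quantified by ELISA after 24 h chemical exposure.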 As to conditions: primary human foreskin fibroblasts; actives raise or lower the signal. Put shortly:
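ELISA readout of VCAM-1 on human dermal fibroblast primary cultures, 24 h after chemical exposure. Gain or loss of signal fitted in both directions against DMSO baseline.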

Read-out in experiment [17]: Plasminogen activator inhibitor-1 (PAI1), SERPINE1 (gene 5054)
Briefly: BSK_hDFCGF_PAI1: BioMAP Diversity Plus: hDFCGF Assay for Plasminogen activator inhibitor-1 (PAI1) Biomarker Activity (AID 2283066). As to conditions: primary human foreskin fibroblasts; actives raise or lower the signal. In a few lines: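 PAI-1 levels, determined by ELISA, served as the endpoint in human foreskin fibroblast cultures exposed to compound for 24 h, with DMSO as baseline.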

Read-out in experiment [18]: Intercellular Adhesion Molecule 1 (ICAM1), ICAM1 (gene 3383)
Briefly: BSK_KF3CT_ICAM1: BioMAP Diversity Plus: KF3CT Assay for Intercellular Adhesion Molecule 1 (ICAM1) Biomarker Activity (AID 2283067). The following applies: primary human keratinocytes with fibroblasts; actives raise or lower the signal. Put shortly: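 Cell-surface ICAM-1 was measured by ELISA 24 h after dosing primary human skin keratinocytes co-cultured with fibroblasts. Parallel SRB staining tracked overt cytotoxicity. Gain or loss of signal was fitted relative to DMSO.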

Read-out in experiment [19]: Interferon-gamma inducible Protein 10 (IP10), CXCL10 (gene 3627)
Briefly: BSK_KF3CT_IP10: BioMAP Diversity Plus: KF3CT Assay for Interferon-gamma inducible Protein 10 (IP10) Biomarker Activity (AID 2283068). The following applies: primary human keratinocytes with fibroblasts; actives raise or lower the signal. In a few lines: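 In a primary skin co-culture of keratinocytes and fibroblasts, IP-10 is quantified by ELISA at 24 h after dosing. SRB staining of parallel wells monitors overt toxicity. Curves are fitted both directions against DMSO.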

Experiment [20] can be described thus: BSK_KF3CT_SRB: Viability Assessment in the BioMAP Diversity Plus: KF3CT Assay (AID 2283069).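 Note: total protein by sulforhodamine B staining as a cytotoxicity measure; read 24 h after compound addition.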 As to conditions: primary human keratinocytes with fibroblasts. In a few lines:
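Human keratinocyte and foreskin fibroblast co-culture exposed to chemical for 24 h. Total protein measured in parallel cultures by 0.1% sulforhodamine B staining after 10% TCA fixation, read at 560 nm; bidirectional fit relative to DMSO.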

Turning to `Fc1ccc(Oc2ccnc3cc(Cl)cc(Cl)c23)cc1`, the concentration at half-maximal activity (AC50) was 23.7 µM (active) in experiment [1]; 18.6 µM (active) in [2]; 24.3 µM (active) in [4]; 12.1 µM (active) in [7]; 11.7 µM (active) in experiment [10]; 16.4 µM (active) in experiment [11]. Moreover, the AC50 was 15.3 µM (active) in [12]; 26.6 µM (active) in [14]; 35.3 µM (active) in [15]; 13.2 µM (active) in [16]; 18 µM (active) in experiment [17]; 17.9 µM (active) in experiment [19]. The outcome in experiment [3], in experiment [5], in [6], in [8], in experiment [9] and in [13] was inactive. Moreover, the outcome in [18] and in experiment [20] was inactive.

Turning to `COc1cnc(OC)n2nc(NS(=O)(=O)c3c(OCC(F)F)cccc3C(F)(F)F)nc12`, the result in experiment [1], in experiment [2], in experiment [3], in experiment [4], in experiment [5] and in experiment [6] was inactive. Moreover, the result in [7], in experiment [8], in [9], in [10], in [12] and in experiment [13] was inactive. Further, the outcome in experiment [15], in [16], in experiment [17], in experiment [18], in experiment [19] and in experiment [20] was inactive. The results for the AC50 in [13] and in experiment [19] were 20 µM (active) and 34.2 µM (active), respectively.

`COP(N)(=O)SC` (stereo not drawn): the result in experiment [1], in [2], in experiment [3], in [4], in experiment [5] and in [6] was inactive. For the same compound, the outcome in [7], in [8], in experiment [9], in [10], in experiment [11] and in [12] was inactive. Besides, the result in experiment [13], in experiment [15], in experiment [16], in experiment [17], in [18] and in experiment [19] was inactive. Further, the outcome in experiment [20] was inactive.

For `CC1=C(C(=O)Nc2ccccc2)SCCO1`, the outcome in experiment [1], in experiment [2], in experiment [3], in experiment [4], in [5] and in [6] was inactive. The outcome in [7], in experiment [8], in experiment [9], in experiment [10], in experiment [12] and in experiment [13] was inactive. Also, the result in [14], in experiment [15], in experiment [16], in experiment [17], in experiment [18] and in experiment [19] was inactive. Also, the outcome in experiment [20] was inactive.

As to `CC(Oc1ccc(Cl)cc1Cl)C(=O)O` (stereo not drawn), the outcome in experiment [1], in experiment [2], in experiment [3], in [4], in experiment [5] and in [6] was inactive. The outcome in [7], in [8], in experiment [9], in [10], in experiment [11] and in experiment [12] was inactive. Also, the result in [13], in experiment [14], in experiment [15], in [16], in [17] and in experiment [18] was inactive. Also, the result in [19] and in [20] was inactive.
